Assay results reported in the OligoGym collection.

target: FYTTD1; experiment: pooled miR-30 sensor sort-seq; sequence = guide strand; details: shRNA
Also: reference of the scale not given here.

Sequence	sensor-assay potency score (higher = more potent)
TTGTATGTGAGAGTGGCTCTTT	-0.0403
TAGTCTTGGAAAATTCTGCTTC	0.266
TATTCTTGTCACTTAGAGGTGG	0.0654
TGCTACTACATCGTCTAGCAGT	-0.935
TTCTGTATTCAACTGGGCCTGC	-0.211
TTATTTTTTCTGCTTAGCTGGC	-0.29
TAGGTCTCTTGAGAACTGCTAC	-0.309
TACTACATCGTCTAGCAGTTGT	0.276
TTCTCTTTGCTACTACATCGTC	-0.513
TAGCTGGCTAGGTCTCTTGAGA	-1.72
TTTAATTTATTTCCACTCCTGG	-0.341
TTAAAAATGAAGGTACAGCAGT	-0.441

target: FZD1; experiment: as above; details: shRNA

Sequence	sensor-assay potency score (higher = more potent)
TAGAACTTCCTCCAGGAGTTGA	-0.794
TTTGCTGTTGGTGAGCCTCGTG	-0.218
TGTCATTACACACCACTCGGTC	-0.427
ATGAAGACCGTGAAGTCCGGGC	-0.0414
TTCACTAGAGGGTAGAACTGGT	0.461
TACAGCACGCTGAAGACGCCAA	-0.38
TTGTCATTACACACCACTCGGT	-0.649
TACTTAATCATGAAGACCGTGA	-0.126
